Measured values: the OligoGym collection

Molecular target: TNK1
Assay: pooled miR-30 sensor sort-seq; sequence = guide strand
Details: shRNA
Note: reference of the scale not given here.

Row | Sequence | sensor-assay potency score (higher = more potent)
1 | TACAAAGTCGAAGTGCTCTGGC | 0.534
2 | TTCAGAGCTTCGGACAGTCTGC | -0.64
3 | TATAGCAGCTCTTTTCTTCCAA | 0.014
4 | TTGCCTTCTTTCTGTCTCCATC | -1.2
5 | TTTGCCTTCTTTCTGTCTCCAT | -0.221

Molecular target: TNKS2
Assay: as above
Details: shRNA

Row | Sequence | sensor-assay potency score (higher = more potent)
6 | TTTTGATTCGAGTAACATCAGC | -1.09
7 | TAGTTTCTTGTTACAAACCTTC | -0.305
8 | TTTCTTGTTACAAACCTTCTGA | 0.0757
9 | TTACTCTGTTATATCCTGCTGC | 0.643
10 | TTACAGTTTCGACATCTCCAGC | -0.869
11 | TTATGCTAAAATCTACTCCTGG | 0.0124
12 | TTTAATTGCAGCTTCATGGAGA | 0.599
13 | TTCCACTTGAACTAACTACTGA | 0.487
14 | TATACTTTATTAGTAGAGCTGC | 0.192
15 | TAAATTTCCATAAATCAGCTAC | 0.246
